According to PubChem BioAssay:
Values without a mark were called inactive. The rule behind the calls is not given here.

Target: Pantothenate synthetase (Mycobacterium tuberculosis (strain ATCC 25618 / H37Rv)) (UniProt P9WIL5)
Test: Coupled enzyme confirmation of inhibitors against recombinant Mtb PanC (AID 375);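 note: 0% = full reaction with vehicle and 100% = no enzyme background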
Settings: coupled enzyme assay; at 10 µM, hits give high values

Sequence of Pantothenate synthetase (Mycobacterium tuberculosis (strain ATCC 25618 / H37Rv)) (P9WIL5 whole entry, looked up): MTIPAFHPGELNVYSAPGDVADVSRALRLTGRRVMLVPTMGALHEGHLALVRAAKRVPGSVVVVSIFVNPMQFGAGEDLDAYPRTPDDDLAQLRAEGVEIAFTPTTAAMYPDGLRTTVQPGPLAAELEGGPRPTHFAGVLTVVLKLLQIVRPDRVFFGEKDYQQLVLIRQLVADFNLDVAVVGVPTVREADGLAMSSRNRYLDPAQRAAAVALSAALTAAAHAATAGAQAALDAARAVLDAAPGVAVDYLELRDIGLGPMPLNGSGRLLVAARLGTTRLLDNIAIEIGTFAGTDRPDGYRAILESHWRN

| SMILES | inhibition [%] |
| --- | --- |
| COc1ccccc1N1CCN(C(=O)CSc2nc3ncnc(N)c3[nH]2)CC1 | 8 |
| CCCCNC(=O)c1nnn(-c2ccccc2)c1N | 0 |
| CCOC(=O)N1CCC(N(CCCOC)C(=O)Nc2ccc(CC)cc2)CC1 | 0 |
| CSc1cccc(NC(=O)C2CCN(S(=O)(=O)c3ccc(F)cc3)CC2)c1 | 0 |
| CCn1c(=O)c(C(=O)NCc2ccc(OC)cc2)c(O)c2ccccc21 | 3 |
| CC(C)CC(=O)N1CCN(S(=O)(=O)c2ccc(F)cc2)CC1 | 0 |
| CC1=C(C(=O)OCc2ccccc2)C(c2ccc(C)o2)C2=C(CCCC2=O)N1 (stereo not given) | 4 |
| CC1CCN(C(=S)c2ccccc2O)CC1 | 0 |
| CCCc1[nH]nc2c1C(c1cn[nH]c1-c1ccc(F)cc1)C(C#N)=C(N)O2 (stereo not given) | 10 |
| CC(C)(C)OC(=O)N1CCCC1C(=O)N1CCc2ccccc21 (stereo not given) | 0 |
| CC1(C)S[C@@H]2[C@H](NC(=O)Cc3ccccc3)C(=O)N2[C@H]1C(=O)O | 6 |
| COc1ccccc1N1CCN(C(=O)C(Cc2ccccc2)NC(=O)C2CCCCC2)CC1 (stereo not given) | 5 |
| CN1CCN(Cc2nc3c(c(=O)[nH]c(=O)n3C)n2CCc2ccccc2)CC1 | 0 |
| Cc1cc(N2CCC3(CC2)OCCO3)n2nc(C)c(-c3ccc(Cl)cc3)c2n1 | 8 |
| CC(=O)N=c1sc(S(N)(=O)=O)nn1C | 0 |
| CCCCNC(=O)Cn1c(=O)n(C)c2ccccc21 | 0 |
| COC(=O)c1[nH]c2c(c1C)C(=O)CC(c1cc(OC)ccc1OC)C2 (stereo not given) | 0 |
| COC(=O)c1cnc2c(C(F)(F)F)cccc2c1OC | 2 |
| NS(=O)(=O)c1ccc(C(=O)O)cc1 | 0 |
| COC(=O)Cn1cc(C(=O)c2cccs2)c2ccccc21 | 0 |

| SMILES | inhibition [%] |
| --- | --- |
| CCOC(=O)c1sc(NC(=O)CSc2ncn(-c3ccccc3)n2)nc1C | 3 |
| Cc1ccc(/C(O)=C2/C(=O)C(=O)N(Cc3ccco3)C2c2cccs2)cc1 (stereo not given) | 0 |
| CCCCc1ccc(NC(=O)c2c(C)noc2C)cc1 | 8 |
| CC1(C)CC(=O)c2c(O)cc(O)cc2O1 | 3 |
| CCOc1cc(C2C(C#N)=C(N)Oc3n[nH]c(CC)c32)ccc1OCCN1CCOCC1 (stereo not given) | 0 |
| CCCCn1c(SCC(=O)Nc2cc(C)on2)nnc1-c1cccnc1 | 0 |
| CCN1CCN(CCNC(=O)c2cn(C(C)c3ccccc3F)nn2)CC1 (stereo not given) | 0 |
| O=C(CSc1nnc2scc(-c3ccccc3)n12)Nc1nsc(-c2ccccc2)n1 | 1 |
| CS(=O)(=O)c1ccc2nc(NC(=O)CCC(=O)c3cccs3)sc2c1 | 1 |
| CCOC(=O)c1[nH]nc(-c2c(O)cc(C)cc2O)c1-c1csc(C)n1 | 0 |
| C=C(C)COc1ccc(-c2nc(N)ncc2Oc2ccccc2OCC)c(O)c1 | 1 |
| CCC1Cc2c(nc3c4c(nc(N5CCOCC5)c(C#N)c24)NC(C)=N3)O1 (stereo not given) | 0 |
| CCC(=O)N1CCc2cc(S(=O)(=O)CCC(=O)Nc3c(C)n(C)n(-c4ccccc4)c3=O)ccc21 | 7 |
| COc1ccc(S(=O)(=O)Nc2ccc(F)c(F)c2)cc1Cl | 0 |
| CC1(C)NC(=O)N(CN2C(=O)NC(C)(C)C2=O)C1=O | 0 |
| CCOP(=O)(c1ccc(N(C)C)cc1)C(O)c1ccccc1OC (stereo not given) | 5 |
| O=C(Nc1ccc(N2CCN(Cc3ccccc3Cl)CC2)cc1)c1cccnc1 | 4 |
| COc1cccc(OC)c1C(=O)Nc1ccccc1N1CCCC1 | 2 |
| CCOc1ccccc1C(=O)NCc1ccc2c(c1)OCO2 | 4 |
| COc1ccc(CN(CCN(C)C)c2ccccn2)cc1 | 4 |
